Source: PubChem (Broad Institute)
Many of the other results were omitted from the sample, so hits are more common in it than they were.
BL2 CD40 inh = inhibitors of CD40-induced NF-kB signaling, primary screen, BL2 cells, luciferase reporter, single point. 83,000 compounds, 0.94% hits. inhibition, % at 10 µM. CD40L-induced, 4 h. AID 1053188, 2014;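 active means mean inhibition of at least 50% with a set share of replicates also reaching that level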;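 further: 0% = neutral control wells and 100% = IKK inhibitor VII at 50 µM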
Numbers without * were called inactive; [ ] = another dose, or the depositor's remark.

SMILES | BL2 CD40 inh
O=C(Cc1ccccc1)N1CC[C@@H]2[C@@H](CO)Nc3ccc(C#Cc4cccc(F)c4)cc3[C@@H]21 | 2.4[25 µM]
OC[C@@H]1[C@H](c2ccc(Br)cc2)[C@@H]2CN(Cc3cncnc3)CCCCN12 | -82.2
O=C(Nc1ccccc1F)N1CCCCN2[C@H](CO)[C@H](c3ccc(/C=C/c4ccccc4)cc3)[C@H]2C1 | 88.5*[25 µM]
CC(C)NC(=O)N1[C@H](CO)[C@H](c2ccc(C#CC3CCCCC3)cc2)[C@@H]1C#N | 11.8
O=C(c1cnccn1)N1CC(=O)N2[C@H](CO)[C@H](c3ccc(C#CC4CCCC4)cc3)[C@H]2C1 | 1.8
CO[C@@H](CN(C)Cc1cc(F)ccc1F)[C@H](C)CN(C(=O)Nc1ccc(C(F)(F)F)cc1)[C@H](C)CO | -8.8[25 µM]
COc1ccc2c3c(n(C)c2c1)[C@@H](CO)N(C(=O)C1CCCC1)CC31CN(C(=O)Nc2cccc(F)c2)C1 | -49.3
C[C@@H]1CN([C@H](C)CO)C(=O)c2cc(NS(=O)(=O)c3ccc(F)cc3)ccc2O[C@@H](C)CCCCO[C@@H]1CN(C)S(=O)(=O)c1ccc(F)cc1 | 14.9
c1ccc(-c2noc(-c3ccco3)n2)nc1 | -70.6
CN(C)C(=O)[C@@H]1[C@@H](CO)[C@@H]2Cn3c(ccc(C4=CCCC4)c3=O)[C@@H]2N1C(=O)Cc1cccnc1 | -2.7[25 µM]
CN(C)CC(=O)N1[C@@H](C#N)[C@@H](c2ccc(-c3cccc(C(=O)N(C)C)c3)cc2)[C@@H]1CO | 1.9[25 µM]
O=C(Nc1ccccc1N1CCCCC1)c1ccc(-c2ccc(Cl)cc2)o1 | -2.4
COc1cc(N(C)C)ccc1C=c1c2ccccc2n2c1cc(-c1ccccc1)[n+]2C | 100.9*
Cc1ccc(N2CC(C(=O)Nc3nccs3)CC2=O)cc1Cl (stereo not drawn) | 60.9*
CCCSc1nc(C)c2cc(C)cc(C)c2n1 | 7.9
CN(C)CC(=O)N1C[C@H]2[C@@H](c3ccccc31)[C@@H](CO)N2C(=O)c1ccccn1 | -14.4[25 µM]
CCCCCCCCNC(C)C(O)c1ccc(SC(C)C)cc1 (stereo not drawn) | 38.9*
O=S(=O)(Nc1ccccc1)c1ccc(S(=O)(=O)N2CCCC2)cc1 | 1.9
COc1cccc(-c2ccc3n(c2=O)C[C@@H]2[C@@H](CO)[C@H](C(=O)N(C)C)N(C(=O)C4CCCC4)[C@H]32)c1 | -5.6
Cc1[nH]c2ccccc2c1CC#N | -0.8
C[C@@H]1CN([C@H](C)CO)C(=O)c2c(c3ccccc3n2C)-c2ccccc2CO[C@H]1CN(C)Cc1ccccc1C(F)(F)F | 45.1[25 µM]
CN(C)CC(=O)N1C[C@@H]2N[C@H](C1)C2c1ccc(-c2ccccc2F)cc1 (stereo partly drawn) | -6.7[25 µM]
C[C@@H]1CN([C@H](C)CO)C(=O)c2cc(NS(=O)(=O)c3cn(C)cn3)ccc2O[C@@H](C)CCCCO[C@H]1CN(C)C(=O)Nc1ccc(C(F)(F)F)cc1 | 0.2[25 µM]
CN(C[C@H]1[C@@H](c2ccccc2)[C@H](CO)N1Cc1ccccn1)S(C)(=O)=O | -6.2[25 µM]
CC(C)NC(=O)N1Cc2cc(C(=O)NC3Cc4ccccc4C3)nc(-c3cccc(-c4cccnc4)c3)c2[C@@H]1CCO | 56.8*[25 µM]
SMILES | BL2 CD40 inh
CC(C)OC(=O)N(C)C[C@H]1OCc2ccccc2-c2ccccc2C(=O)N([C@@H](C)CO)C[C@@H]1C | -0.6
Cn1cccc1C(=O)OCC(=O)Nc1ccc2c(c1)OCCO2 | 55.2*
CCSC1=NC(C)(C)C=C(C)N1 | 7.0
COc1ccc(S(=O)(=O)N(C)C[C@H]2Oc3ccc(NC(=O)CCN4CCOCC4)cc3CC(=O)N([C@@H](C)CO)C[C@H]2C)cc1 | -21.7[25 µM]
CN1c2ccc(-c3cccc(F)c3)cc2[C@@H]2[C@@H](CCN2C(=O)C2CCC2)[C@H]1CO | -18.9[25 µM]
O=C(COCc1cc(-c2ccc3c(c2)OCO3)on1)N1CCCCC1 | -68.4
C/C=C/c1ccc([C@@H]2[C@@H](CO)N(C(=O)CC)[C@@H]2CNC(=O)CC2CC2)cc1 | -4.9
CN(C)C(=O)c1cc2c(c(-c3cccc(-c4ccccc4)c3)n1)[C@H](CCO)N([S@@](=O)C(C)(C)C)C2 | 22.9
Nn1c(-c2ccccn2)nnc1-c1ccccn1 | -36.4
O=C(NCc1ccncn1)[C@H]1[C@H](CO)[C@H]2Cn3c(ccc(-c4ccc(F)cc4)c3=O)[C@H]2N1CC1CC1 | 11.9[25 µM]
CC(C)NC(=O)N(C)C[C@H]1Oc2ccccc2CC(=O)N(C)C[C@H]1C | 5.6
Cc1[nH]c2ccccc2c1CCO | 17.5
COc1cccc(-c2cccc(-c3nc(C(=O)NCC(F)(F)F)cc4c3[C@@H](CCO)N([S@](=O)C(C)(C)C)C4)c2)c1 | 5.0
O=C1c2sc3nc4ccccc4n3c2C(=O)N1c1ccccc1Cl | 51.6*
COc1cccc(-c2ccc3n(c2=O)C[C@H]2[C@H](CO)[C@@H](C(=O)N(C)C)N(C(=O)C4CCCC4)[C@@H]32)c1 | -0.4
O=C(c1cc(-c2ccc3c(c2)OCO3)on1)N1CCN(c2ccccc2)CC1 | -38.4
O=C1CCCCc2sc(Br)c([N+](=O)[O-])c2N1 | 100.2*
Cc1onc(-c2ccccc2)c1-c1nc2ccccc2c(=O)o1 | 56.1*
CCC(=O)N1Cc2cc(C(=O)N3CCCCC3)nc(-c3cccc(-c4cccnc4)c3)c2[C@H]1CCO | 1.1[25 µM]
Cc1cc(C)nc(Sc2ncnc(N)c2[N+](=O)[O-])n1 | 81.6*
CCc1nnc(NS(=O)(=O)c2ccc(Nc3ccc([N+](=O)[O-])c4nonc34)cc2)s1 | 16.1
N#C[C@H]1[C@@H](c2ccc(C#Cc3ccccc3F)cc2)[C@@H](CO)N1C(=O)C1CCC1 | 7.6
CC(C)[C@H]1C(=O)N[C@@H](c2ccc3c(c2)OCO3)CC=CC[C@@H](C)Oc2ccccc2C(=O)N1C (mixture of isomers) | 0.8
Nc1c(C(=O)N2CCCC2)sc2nc3c(cc12)CCCCCC3 | -96.6
CCCNC(=O)N1[C@@H](C#N)[C@H](c2ccc(-c3cccc(OC)c3)cc2)[C@@H]1CO | 50.7*[25 µM]
CCOC(=O)c1sc2ccccc2c1OC(=O)c1ccccc1OC | 64.2*
CCOC(=O)C1CCN(C2CCN(Cc3nc(-c4ccccc4)no3)CC2)CC1 | 3.7
O=C(Nc1cccc(F)c1)N1C[C@H]2[C@@H](c3ccccc31)[C@@H](CO)N2C(=O)Cc1ccccn1 | -3.4[25 µM]
CN(C)c1ccc(NC(=O)c2ccc3nc[nH]c3c2)cc1 | -58.5
O=C(c1cccc(F)c1)N1C[C@@H]2[C@H](c3ccccc31)[C@@H](CO)N2C(=O)Cc1ccccc1 | 18.3[25 µM]
